Here are results for 54 compounds from ChEMBL document CHEMBL3988442, “University of Dundee, Small-Polar-MMV Screening Library” (2021).

Hit rate of the full screen: of about 69,000 compounds, about 420 (0.61%) showed an effect of 50% or more. The entries come from a sample that favours strong results as a whole.

The assay concerns the target T1, Histidine--tRNA ligase (Leishmania infantum) (UniProt A4I591).
T1 sequence (whole entry): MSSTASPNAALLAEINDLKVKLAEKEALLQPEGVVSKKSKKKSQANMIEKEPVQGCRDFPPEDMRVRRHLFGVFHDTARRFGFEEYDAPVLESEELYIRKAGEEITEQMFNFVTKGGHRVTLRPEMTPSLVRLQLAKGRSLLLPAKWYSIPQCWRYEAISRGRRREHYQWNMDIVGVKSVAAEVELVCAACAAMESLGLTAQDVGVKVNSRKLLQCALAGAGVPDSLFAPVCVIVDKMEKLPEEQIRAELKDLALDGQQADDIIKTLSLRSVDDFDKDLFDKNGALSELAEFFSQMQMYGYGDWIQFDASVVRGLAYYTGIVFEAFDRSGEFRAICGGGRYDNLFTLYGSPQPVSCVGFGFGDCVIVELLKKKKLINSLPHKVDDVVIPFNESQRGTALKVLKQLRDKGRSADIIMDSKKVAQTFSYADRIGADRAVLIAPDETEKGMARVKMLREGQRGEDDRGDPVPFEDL
Description: Leishmania infantum Histidine tRNA synthetase (LdHisRS). In kind it is functional. More on the design: scale not given: in the data most compounds retested in dose-response had high values. Conditions: 30 µM.
On to `CCN(Cc1ccc2cccc(O)c2n1)CC1CCCO1` (centres undefined), for which the Percent Effect was found to be 74%.

With `CCC(=O)N(C)Cc1cccc(OC(C)C)c1`, the Percent Effect came out at 4.46%.

`Cc1ccc([C@@]2(O)CC[C@@H]3CN(S(=O)(=O)c4cn(C)nc4C)C[C@@H]32)cc1`: the Percent Effect is -15.8%.

Take `CC(C)N1c2sc(-c3ccsc3)nc2CC1C(=O)NC1CC1` (centres undefined): the Percent Effect stood at 30%.

Turning to `Cn1cc(NS(=O)(=O)c2ccc(OC(F)(F)F)cc2)ccc1=O`, the Percent Effect was determined as 82%.

`COc1ccc(F)c(F)c1CN1CC(=O)N(c2ccccc2C)CC1C` (centres undefined): the Percent Effect is 53%.

`CN1CCCC1c1cccc(Cc2ccccc2F)n1` (centres undefined): the Percent Effect was 16.7%.

On to `CNc1[nH]nc(N)c1C(=O)Nc1ccccc1`, for which the Percent Effect turned out to be -15%.

As to `COc1ccccc1-n1cc(CN2CCN(C)[C@@H]3CS(=O)(=O)C[C@@H]32)cn1`, the Percent Effect was 17.1%.

For `Cc1nnsc1CN1C[C@H]2CC[C@@H]1CN(Cc1ccc(F)cc1)C2`, the Percent Effect came to 8.33%.

`CN(Cc1cccnc1)c1nccc(N2CCN[C@H]3CS(=O)(=O)C[C@H]32)n1`: the Percent Effect turned out to be 12.9%.

On to `Cc1cc(=O)n(CC(=O)Nc2cccc(Cl)c2)nc1C`, for which the Percent Effect came to 2.4%.

As for `N#Cc1cccc(CNCCC(=O)N2CCc3sccc3C2)c1`, the Percent Effect stood at 5.38%.

As to `Cc1cc(NC(=O)CN2CCc3nn(C)c(=O)cc3C2)no1`, the Percent Effect was determined as 100%.

On to `Cc1cccc(CN2C[C@@H]3CN(C(=O)c4ccsc4)C[C@@H]3C2=O)n1`, for which the Percent Effect was 28.6%.

Take `O=C(c1cocn1)N1C[C@@H]2CN(CC3CC3)CCO[C@@H]2C1`: the Percent Effect turned out to be 7.56%.

Consider `COc1cc(CNCCn2cc(C)cn2)cc2c1OCCO2`, for which the Percent Effect came out at 9.17%.

For `CCOc1ccc(Cl)cc1CNCCCn1ccnc1`, the Percent Effect is 9.71%.

As to `CSc1ccccc1C(=O)N1C[C@H]2CC[C@@H]1CN(C(=O)C1CCC1)C2`, the Percent Effect is 14.5%.

Turning to `CC(C)n1nc2c(cc1=O)CN(c1ncnc3ccccc13)CC2`, the Percent Effect was found to be 18.9%.

As to `O=C(Nc1ccccn1)c1csc(NC2CCCC2)n1`, the Percent Effect was determined as 28.1%.

For the compound `CCCn1cc(-c2cc(-c3cnc(OC)nc3)c(C#N)c(N)n2)c(C)n1`, the Percent Effect came to 16.4%.

With `Cn1cccc(NC(=O)N2CCC(CSc3ccccc3)C2)c1=O` (centres undefined), the Percent Effect turned out to be 78.1%.

As for `Cn1cc(C(=O)Nc2cccc(F)c2)ccc1=O`, the Percent Effect was determined as 26.5%.

With `COCCOCCNc1cncc(Br)c1`, the Percent Effect came to 45.5%.

Consider `CC(=O)N1CCN(C(=O)C(C)Nc2ccc3ncsc3c2)CC1` (centres undefined), for which the Percent Effect was 28.9%.

Turning to `COc1cccc(N2CCN(Cc3cccc(CCN)c3)CC2=O)c1`, the Percent Effect stood at 60.7%.

`Cc1n[nH]c(SCC(=O)N2C[C@H]3CC[C@@H]2CN(c2ncccn2)C3)n1`: the Percent Effect was 9.38%.

On to `Cc1csc(N2CCN(C(=O)c3ccc(C)s3)CC2)n1`, for which the Percent Effect came out at 11.4%.

For the compound `COc1cccc(C2CC(=O)Nc3nc(N4CCCCC4)sc32)c1OC` (centres undefined), the Percent Effect was determined as 120%.

For the compound `O=C1CC(c2ccccc2Br)c2sc(N3CCOCC3)nc2N1` (centres undefined), the Percent Effect was found to be 87.5%.

As for `COc1nccnc1-c1cc(NC2CCNCC2)nc2[nH]ccc12`, the Percent Effect came to 55.3%.

`COc1ccc(NCc2ccccc2N2CCN(C(C)=O)CC2)cn1`: the Percent Effect is 24.7%.

`O=C(NCc1cccs1)[C@]12COC[C@H]1CN(c1ncccn1)C2`: the Percent Effect amounted to 5.26%.

With `CCc1ccc(NC(=O)N2C[C@H]3CC[C@@]4(N=C(C)N(C)C4=O)[C@H]3C2)cc1`, the Percent Effect came out at 24.7%.

With `CN(C)C(=O)N1C[C@@H]2CC[C@H](C1)N(C(=O)c1c(Cl)cccc1Cl)C2`, the Percent Effect is 8.06%.

`Cc1nnsc1CN1C[C@@H]2CC[C@H](C1)N(Cc1ccccc1)C2`: the Percent Effect is 8.33%.

In the case of `CC(=O)N1CC[C@@]2(O)CCCC[C@H]2[C@@H]1c1ccccc1`, the Percent Effect turned out to be -75.8%.

Turning to `CCCOCC1CCN(C(=O)Cn2cccc(C(F)(F)F)c2=O)C1` (centres undefined), the Percent Effect was determined as 12%.

Regarding `CCCn1nc2c(cc1=O)CN(CC(=O)N(C)c1nccs1)CC2`, the Percent Effect came to 24.6%.

`CC1CCN(C(=O)[C@H]2C[C@@H]3CCN(CC4CCOCC4)C[C@@H]3O2)CC1`: the Percent Effect was 12%.

As to `COCCN1CC[C@@H]2O[C@@H](COCC(=O)N3CCCC3)CC[C@@H]21`, the Percent Effect is 17.1%.

For the compound `Cc1nc[nH]c1CN1CCN(C(=O)CN2CCCC2)[C@H]2CS(=O)(=O)C[C@H]21`, the Percent Effect is 15.6%.

With `CC(C)c1ccc(C(CN)N2CCc3sccc3C2)cc1` (centres undefined), the Percent Effect stood at 17.8%.

For `Cn1ncc2c1NC(=O)CC2c1c(F)cccc1Cl` (centres undefined), the Percent Effect turned out to be 20%.

Take `CNc1cc2c(nn1)CCN(C(=O)c1coc(Br)c1)C2`: the Percent Effect came to 52.2%.

For the compound `CC(C)(C)CC(=O)Nc1ccccc1SCC(N)=O`, the Percent Effect worked out at 9.57%.

Take `CC(=O)N1[C@H](CN(C)C)C[C@@H]2CN(C(=O)c3ccsc3)CC[C@@H]21`: the Percent Effect turned out to be 15.4%.

Consider `COCCN(C)C(=O)c1nc2c(s1)CCCN2C`, for which the Percent Effect is 24.6%.

As to `CS(=O)(=O)N[C@H]1COC[C@@H]2CN(Cc3ccco3)C[C@@H]21`, the Percent Effect was -1.39%.

Take `NC(=O)N1CC[C@@H]2O[C@@H](COCC(=O)N3CCCC3)CC[C@@H]21`: the Percent Effect amounted to 0%.

Consider `CC(C)CNC(=O)N1C[C@H]2C[C@H](C(=O)NCc3ccccc3)[C@@H](C1)O2`, for which the Percent Effect came to 14.6%.

Take `O=c1c(C(F)(F)F)cccn1Cc1nnc(-c2cccnc2)o1`: the Percent Effect was 11.5%.

On to `CCN(CCN1CCOCC1)C(=O)c1cccnc1`, for which the Percent Effect amounted to 5.71%.
